LGR2 inh: Drosophila LGR2 receptor signaling inhibition; HEK293 LGR2, CRE-luciferase, bursicon-stimulated, 4 h; inhibition, % at 9.99 µM; 0.35% of 380,000 active; AID 720647;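 active means drop in luminescence signal, shown as inhibition above about 50% in the replicate tests, limit read from the data, passing the limit was not always enough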;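 further: agonist challenge used bursicon conditioned medium at about half maximal strength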
HSF1 activator: increases HSF-1 driven luciferase reporter signal | activation, % at 9 µM | 1.7% of 300,000 active | AID 504408 | NIH3T3-HGL HSF-1 luciferase reporter, MG132, 8 h; 100% = twice DMSO control signal;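 active means mean replicate activation of at least 50% with a set share of replicates each reaching 50%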
HSF1 inhib: HSF1 inhibition; 0.77% of 300,000 active; NIH3T3-HGL HSE-luciferase, MG132-induced, luminescence 8 h; hits give low values; activity change, negative = inhibition, % at 7.5 µM (by protocol);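 active means more than half of replicate wells show activity change below -50%, luminescence cut by over half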;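 further: luciferase reports HSF-1 transcriptional activity via heat shock element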
TROY NFkB inh: inhibitors of TROY-dependent NF-kB signaling. Q293 LMP1-TROYcd NF-kB luciferase reporter, 4 h. inhibition, % at 10 µM. 0.98% of 360,000 active. AID 1347056;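 active means compounds whose plate-normalised and pattern-corrected inhibition of the luciferase reporter signal at the single screening dose is 50% or more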
TWEAK-Fn14 inh: inhibitors of TWEAK-Fn14 interaction signaling; TWEAK-stimulated Fn14 reporter cells, luciferase luminescence, 8 h; inhibition, % at 10 µM; 2% of 360,000 active; in the data active means inhibition above about 50%
LMP1 NFkB inh: reduces LMP1-driven NF-kappaB luciferase signal; LMP1-induced NF-kappaB luciferase reporter cells, luminescence; inhibition, % at 12.5 µM; 0.69% of 350,000 active; in the data active means inhibition above about 41%
Hits are given with their value; – = inactive; · = no result given. Sampled rows, rich in hits. Any-hit rate of the full collection: about 3.6%.

SMILES	LGR2 inh	HSF1 activator	HSF1 inhib	TROY NFkB inh	TWEAK-Fn14 inh	LMP1 NFkB inh
Cc1cc(C)nc(SCc2cn3ccccc3n2)n1	–	–	–	–	–	–
CCCNC(=O)C[C@@H]1C[C@H]2c3cc(NS(=O)(=O)c4ccccc4)ccc3O[C@H]2[C@@H](CO)O1	–	·	·	·	·	·
COC(=O)c1ccccc1S(=O)(=O)C(C)(C)C	·	–	–	–	–	–
Cc1cc(/C=c2\sc3nc4ccccc4n3c2=O)c(C)n1-c1ccc(C(=O)O)cc1	–	–	–	–	–	–
O=C(C[C@H]1C[C@@H]2c3cc(NC(=O)C4CCOCC4)ccc3O[C@@H]2[C@@H](CO)O1)NCc1ccccc1F	–	·	·	·	·	·
CO[C@H]1CN(C)C(=O)c2cc(NS(=O)(=O)c3ccc(C)cc3)ccc2OC[C@H](C)N(Cc2nccs2)C[C@@H]1C	–	·	·	·	·	·
OCC1(CCCc2ccccc2)CCN(C2CCC2)CC1	–	–	–	–	–	–
CCOC(=O)c1c(-c2ccccc2)csc1NC(=O)CSc1nnc(C)s1	–	–	–	–	79	–
CCOC(=O)c1c(C)oc2c1c1c(c3ccccc32)OCN(CCCC(=O)O)C1	–	57	–	–	–	–
Cc1noc(C)c1NC(=O)N(C)C[C@@H]1Oc2ccc(NS(C)(=O)=O)cc2CC(=O)N([C@H](C)CO)C[C@@H]1C	–	·	·	·	·	·
Cc1cc2nc(-c3ccccc3O)[nH]c2cc1C	–	·	·	–	–	–
CCc1cc2c(COC(=O)c3c(C)noc3C)cc(=O)oc2cc1O	–	–	–	–	–	–
CSc1ccccc1CNc1nc(NCC2CC2)nc2ccsc12	–	·	·	52	–	·
Cc1noc(C)c1NC(=O)N(C)C[C@@H]1Oc2c(NC(=O)C3CC3)cccc2C(=O)N([C@@H](C)CO)C[C@@H]1C	–	·	·	·	·	·
COC(=O)CCN1CCc2cc(N=Nc3ccc([N+](=O)[O-])cc3)ccc21	–	–	-63	53	–	–
CNS(=O)(=O)c1cccc(C(=O)OCc2cc(=O)oc3c(C)c(O)ccc23)c1	–	–	–	51	–	–
CCN(CC)S(=O)(=O)c1cccc(NC(=O)COC(=O)c2[nH]c(C)c(C(C)=O)c2C)c1	–	·	·	–	65.0	–
O=C(Nc1ccc2c(c1)OCCO2)N1CCN(c2ccc(F)cc2)CC1	·	–	-58	–	–	–
S=c1[nH]nc(-c2ccccc2)n1/N=C/c1ccc(-c2ccccc2Cl)o1	–	151	–	–	–	–
Cc1occc1C(=O)Nc1cc(C(F)(F)F)ccc1Cl	·	–	-65	–	–	–
N#C[C@@H]1[C@@H](c2ccccc2C2=CCCCC2)[C@H](CO)N1C(=O)NC1CCCCC1	–	·	·	·	·	·
COc1ccccc1NC(=O)C(C)OC(=O)C1CC(=O)N(c2ccc3c(c2)OCCO3)C1 (stereo unspecified)	–	–	–	–	–	–
CCOC(=O)Cc1cnc(NC(=O)c2ccccc2)s1	–	–	-54	–	–	–
COc1cccc(N2CCN(c3ncccn3)CC2)c1	·	73	–	–	–	–
O=C(c1cccc(F)c1)N1CC2(C1)[C@H](c1ccccc1)[C@H](CO)N2C(=O)C1CCC1	–	·	·	·	·	·
SMILES	LGR2 inh	HSF1 activator	HSF1 inhib	TROY NFkB inh	TWEAK-Fn14 inh	LMP1 NFkB inh
Cc1noc(C)c1S(=O)(=O)N(C)C[C@H]1OCCCC[C@H](C)Oc2ccc(NC(=O)Nc3ccc(F)cc3)cc2C(=O)N([C@H](C)CO)C[C@@H]1C	–	·	·	·	·	·
Oc1c(Br)cc(Br)cc1/C=N/Nc1ccc(Cl)nn1	–	–	–	–	–	45
COc1ccc(OC)c(NC(=O)COc2coc(CN3CCCc4ccccc43)cc2=O)c1	–	–	–	–	–	–
Cc1cc(C)c2cc(CN(Cc3ccco3)C(=S)NCC3CCCO3)c(=O)[nH]c2c1 (stereo unspecified)	–	299	–	–	–	–
C[C@@H]1CCCCO[C@@H](CN(C)C(=O)NC2CCCCC2)[C@@H](C)CN([C@@H](C)CO)C(=O)c2cc(NC(=O)Nc3ccc(C(F)(F)F)cc3)ccc2O1	–	·	·	·	·	·
O=C(COc1ccc(Br)cc1CO)Nc1ccccc1	·	–	–	–	–	–
Cc1nc(-c2cccs2)sc1C(=O)O	–	–	–	–	–	–
CC(=O)NCCNC(=O)c1ccc(CSc2nc3ccccc3s2)cc1	67	–	-59	69	85	–

Compound activity: PubChem BioAssay, several laboratories
